From PubChem
G9a block: G9a (human) methyltransferase inhibition. G9a H3K9 monomethylation, AlphaScreen, 2 h. AID 504332. Potency, µM (titrated, usually from 102 µM), inactives show at the highest dose activity, negative = inhibition, actives largely listed as inhibitors. hit rate 8.8% among 350,000; note: % is set by controls: 0 for no effect and ±100 for the full control effect; nearly all actives have a fitted effect of over 75% in size
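G9a (20 nM) preincubated 15 min RT with compounds, then 500 nM biotinylated H3K9 peptide and 20 uM SAM added; 2 h RT reaction. Monomethyl-H3K9 product detected by AlphaScreen with anti-H3K9me1 antibody, streptavidin donor and anti-rabbit IgG acceptor beads.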
JMJD2A Tudor inh: JMJD2A Tudor domain (human) inhibition. O75164. AlphaScreen JMJD2A-Tudor / H3K4me3 peptide binding. Potency, µM (top dose mostly 114 µM), inactives show at the top dose activity change, negative = inhibition, hits mostly inhibitors. hit rate 4.4% among 390,000; note: % is set by controls: 0 for no effect and ±100 for the full control effect; nearly all actives have a fitted effect of over 50% in size
Target sequence (O75164 whole entry, looked up, the tested form may be a part): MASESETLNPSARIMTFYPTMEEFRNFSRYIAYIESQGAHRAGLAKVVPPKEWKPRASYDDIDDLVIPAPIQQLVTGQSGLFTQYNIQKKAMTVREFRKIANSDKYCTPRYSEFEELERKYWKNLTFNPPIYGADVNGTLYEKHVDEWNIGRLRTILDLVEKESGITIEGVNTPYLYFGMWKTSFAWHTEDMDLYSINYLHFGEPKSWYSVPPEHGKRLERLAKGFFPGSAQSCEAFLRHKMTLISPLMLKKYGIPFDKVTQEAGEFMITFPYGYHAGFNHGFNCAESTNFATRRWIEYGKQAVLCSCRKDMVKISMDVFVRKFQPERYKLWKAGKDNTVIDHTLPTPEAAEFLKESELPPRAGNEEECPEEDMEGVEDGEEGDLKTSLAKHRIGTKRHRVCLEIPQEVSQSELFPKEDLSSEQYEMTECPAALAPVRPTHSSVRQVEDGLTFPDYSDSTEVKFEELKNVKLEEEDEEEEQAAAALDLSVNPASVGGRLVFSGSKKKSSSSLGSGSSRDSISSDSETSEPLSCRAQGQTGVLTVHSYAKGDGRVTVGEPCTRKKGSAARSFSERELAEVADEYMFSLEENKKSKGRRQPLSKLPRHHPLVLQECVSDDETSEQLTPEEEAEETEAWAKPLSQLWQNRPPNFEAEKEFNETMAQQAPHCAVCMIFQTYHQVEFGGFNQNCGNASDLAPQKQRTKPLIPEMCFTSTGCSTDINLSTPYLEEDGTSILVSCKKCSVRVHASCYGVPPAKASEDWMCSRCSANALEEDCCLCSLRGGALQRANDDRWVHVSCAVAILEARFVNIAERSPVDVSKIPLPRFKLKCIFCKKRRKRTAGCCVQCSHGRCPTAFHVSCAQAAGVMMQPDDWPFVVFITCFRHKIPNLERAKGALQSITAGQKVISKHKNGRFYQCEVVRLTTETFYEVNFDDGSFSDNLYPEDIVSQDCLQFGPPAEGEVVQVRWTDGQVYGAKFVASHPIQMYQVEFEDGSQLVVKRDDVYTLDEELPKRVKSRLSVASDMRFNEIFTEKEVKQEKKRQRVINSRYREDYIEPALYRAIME
BAZ2B inh: inhibitors of human BAZ2B bromodomain; Q9UIF8; AlphaScreen BAZ2B-H3K14Ac peptide displacement; Potency, µM (doses to about 114 µM), for the others: at the top dose activity change, negative = inhibition, usual class: inhibitors; hit rate 4.4% among 360,000; AID 504333; note: % is set by controls: 0 for no effect and ±100 for the full control effect; nearly all actives have a fitted effect of over 60% in size
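BAZ2B (50 nM) with biotin-H3(5-23)K14Ac peptide (50 nM) in PBS pH 7.4, 0.01% Tween-20, preformed 30 min, then compound 30 min at room temperature; top concentration 110uM. AlphaScreen streptavidin donor/nickel chelate acceptor beads (10 ug/mL final), 20 min dark, signal read.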
Sfp PPTase inh: Sfp phosphopantetheinyl transferase inhibition; Q9F4F7; Biochemical Sfp PPTase activity, qHTS; Potency, µM, for the others: largest response in the series, negative = inhibition, usual class: inhibitors; hit rate 3.5% among 310,000; AID 1490;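 note: the enzyme is Sfp with the accession as filed and its product quenches rhodamine fluorescence; 0% = enzyme reaction without inhibitor and -100% = no enzyme wells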
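Sfp 15 nM + cpd, 15 min RT; start w/ rhodamine-CoA 5 uM, BHQ-2-YbbR 12.5 uM (final); 50 mM Hepes pH 7.6, 10 mM MgCl2, 0.01% NP-40, 0.01% BSA; read 525/598 nm at 0 and 30 min.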
L3MBTL1 inh: blocks human L3MBTL1; Q9Y468; AlphaScreen L3MBTL1–H3K9me1 peptide binding; Potency, µM (titrated, usually from 57.1 µM), for the others: top-dose activity, negative = inhibition, actives largely listed as inhibitors; hit rate 0.66% among 230,000; AID 485360; note: % is set by controls: 0 for no effect and ±100 for the full control effect; nearly all actives have a fitted effect of over 60% in size
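Displacement of a biotinylated histone H3(1-15) peptide monomethylated at Lys9 (75 nM) from L3MBTL1 (50 nM) was measured by AlphaScreen after a 30 min room-temperature compound incubation; cefsulodin titration served as intraplate control.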
HP1b binding inh: blocks HP1-beta chromodomain binding to methylated histone tails; AlphaScreen HP1-beta / biotin-H3K9me3 peptide binding; Potency, µM (top dose mostly 114 µM), inactives show at the highest dose activity change, negative = inhibition, hits mostly inhibitors; hit rate 0.56% among 390,000; note: nearly all actives have a fitted effect of over 70% in size
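Compound inhibition of the preformed complex between 50 nM HP1-beta and 50 nM biotinylated H3K9me3 peptide was read by AlphaScreen. Buffer was PBS pH 7.4 with 0.01% Tween-20. Incubations ran 30 min at room temperature, with 10 ug/mL donor/acceptor beads.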
* marks the source's active call; other numbers are inactive results; ? = inconclusive; nt = not tested or not shown; [ ] = another dose, or the depositor's remark. Shown are actives, neighbours in structure and some others; about 12% of the full set was active somewhere. Calls come from the whole dose curve; as a rule, active = well fitted curve in the direction sought with a large enough effect; inconclusive = small, poorly fitted or top-dose-only effect, or another doubt; inactive = no such curve, though single readings can be large; an effect the other way counts as inactive or inconclusive. Potency is the fitted concentration of half-maximal effect.

SMILES	G9a block	JMJD2A Tudor inh	BAZ2B inh	Sfp PPTase inh	L3MBTL1 inh	HP1b binding inh
CC(C)Oc1ccc(OCCn2c(S(=O)(=O)O)nc3c(N)ncnc32)cc1	?	-17%	-7%	10%	nt	24%
O=C(CSc1ccc(-c2ccco2)nn1)NC1CCCC1	?	8%	2%	-20%	nt	29%
NNC(=O)CCN1CCCCC1	5%	-7%	-11%	4%	5%	25%
CCOc1ccc(C(NC(C)=O)c2ccc(OC)c(OC)c2)cc1 (stereo not drawn)	1%[59 µM]	-8%	1%	16%	-3%	14%
N#CC(=C(\N)Sc1ccccc1N)/C(C#N)=C(/N)Sc1ccccc1N	32µM*	nt	nt	nt	nt	nt
Oc1ccc(C2C(c3ccccc3)=NN=C(c3ccc(Cl)cc3)N2O)c(O)c1 (stereo not drawn)	11µM*	-30%	-32%	-22%	-17%	1%
OCC1CCCN(C(=S)Nc2ccc(OC(F)F)cc2)C1 (stereo not drawn)	16%	-2%	-6%	16%	-3%	34%
CC(C)c1ccc(NC(=O)c2ccc3snnc3c2)cc1	25%	-5%	-14%	5%	nt	43%
Cc1ccc(OCC(=O)N/N=C/c2ccccc2)c([N+](=O)[O-])c1	-6%	-19%	1%	8%	nt	1%
C=C[C@@H]1c2cc(C)ccc2N(S(=O)(=O)c2ccc(C)cc2)[C@H](c2ccccc2C(F)(F)F)C1(C#N)C#N	89%[2.33 µM]	-21%	48%	nt	-10%	21%
CN(C)CCNC(=O)c1coc(=O)c(Br)c1	16µM*	?	?	4%	0%	12%
O=C(CCl)Nc1cc2[nH]c(=O)[nH]c2cc1Br	50µM*	-7%	-21%	-18%	-16%	27%
CCCN1CCN(CCNC(=O)Nc2cc(C)ccc2OC)CC1	-3%[59 µM]	-12%	-10%	nt	nt	28%
Cc1nnc(NC(=O)CC(C)c2ccccc2)s1 (stereo not drawn)	nt	8%	8%	3%	5%	32%
CC(C)Cc1cc(C(=O)O)n[nH]1	-49%[12.7 µM]	25µM*	50µM*	2%	nt	1%
CCOC(=O)C1(Cc2cccc(OC)c2)CCCN(C(=O)CSC)C1 (stereo not drawn)	nt	-17%	nt	nt	nt	43%
O=C(O)c1cc(N2C(=O)C=CC2=O)cc(N2C(=O)C=CC2=O)c1	nt	2.2µM*	nt	nt	nt	5.6µM*
C/C(=N\NS(=O)(=O)c1c(C)cc(C)cc1C)c1ccncc1	8.9µM*	-4%	-4%	-20%	nt	90%
O=C(NCc1n[nH]c(=S)n1-c1cccc(Cl)c1)c1cccs1	20µM*	20µM*	-4%	12%	-15%	?
NNC(=O)/C(=C\c1ccc(Br)cc1)NC(=O)c1cccs1	-29%	-15%	-24%	24%	-7%	15%
O=C(Nc1cc(S(=O)(=O)N2CCOCC2)ccc1O)c1ccc(S(=O)(=O)N2CCCCC2)cc1	nt	-20%	nt	nt	0%	28%
CC(=O)Nc1ccc(-c2nnc(SCC(=O)c3ccc4c(c3)Cc3ccccc3-4)n2C)cc1	22µM*	35µM*	1%	89µM*	-6%	5%
COc1cc(/C=C/C(=O)OCC(=O)NC2CC2)cc(S(=O)(=O)N2CCc3ccccc32)c1OC	56µM*	-19%	-23%	5%	-20%	0%
CN(CC(=O)Nc1ccc(F)cc1)C(=O)CSc1nc2ncc(Cl)cc2[nH]1	1%	1%	3%	13%	nt	34%
C=CCN1c2ccccc2[C@]23C[C@@H](C(=O)OC)N(S(=O)(=O)c4ccc(C#N)cc4)C2=NC(C(=O)OC)=C(C(=O)OC)[C@H]13	nt	nt	nt	-4%	nt	nt
SMILES	G9a block	JMJD2A Tudor inh	BAZ2B inh	Sfp PPTase inh	L3MBTL1 inh	HP1b binding inh
COc1ccc(N2CCN(C(=O)c3ccc(SC)cc3OC)CC2)cc1	28µM*	-34%	-37%	-15%	?	-10%
COc1ccc(-c2ncccc2OC(=O)C23CC4CC(CC(C4)C2)C3)cc1OC	45µM*	-29%	-6%	-4%	?	-5%
O=[N+]([O-])c1cccc(/C=N/n2c(C3CCCCC3)n[nH]c2=S)c1	1.6µM*	?	10%	1%	-3%	8%
O=Cc1cccn1-c1cccc([N+](=O)[O-])c1	nt	-23%	0%	?	-3%	?
O=C(NC(Cc1ccccc1)C(=O)O)/C(=C/c1ccc(Cl)cc1)NC(=O)c1ccco1 (stereo not drawn)	50µM*	-10%	-1%	30%	nt	0%
COc1ccc(Cl)cc1C(=O)NCc1nnnn1-c1ccccc1	3%[59 µM]	-18%	5%	nt	nt	27%[57 µM]
OC(CNCc1ccccn1)c1ccccc1 (stereo not drawn)	?	-7%[57.1 µM]	22µM*	-24%	-4%	60%
CC(C)Nc1oc(-c2ccccc2)nc1-c1cccc2ccccc12	nt	nt	nt	-6%	nt	nt
COc1ccc(Br)cc1/C=N/N1CCN(Cc2ccccc2)CC1	?	40µM*	28µM*	7%	?	?
O=C(CSc1ccc(-c2ccc(Br)cc2)nn1)NC1CCCC1	nt	-3%	-2%	-2%	nt	28%
Cc1cc2ccccn2c1C(=O)c1cccc([N+](=O)[O-])c1	40µM*	-18%	?	1%	nt	?
O=C(N/N=C/c1ccc2c(c1)OCO2)/C(=C/c1ccc2c(c1)OCO2)NC(=O)c1ccccc1	38%[12.7 µM]	-12%	-1%	4%	-5%	18%
CC(=O)c1cccc(N=c2scc(-c3ccc(S(=O)(=O)N4CCOCC4)cc3)n2CCO)c1	45µM*	-34%[57.1 µM]	?	-9%	-1%	?
CNc1ccc(Oc2nc([N+](=O)[O-])nn2C)cc1	50µM*	-13%	-21%	15%	-6%	31%
O=[N+]([O-])c1ccc(/C=C/C2=NN(c3ccccc3)C(c3ccco3)C2)cc1 (stereo not drawn)	22µM*	?	50µM*	40µM*	-13%	-20%[57 µM]
C=CCn1c(-c2ccco2)n[nH]c1=S	?	10µM*	-5%	-15%	4%	38%
CCCCOc1ccc(CNC(=O)C2CCCN(c3nnc(-n4c(C)ccc4C)s3)C2)cc1 (stereo not drawn)	-4%[59 µM]	-21%	2%	nt	nt	17%
CC(C)(C)c1onc(OCP(=O)(O)O)c1CC(N)C(=O)O (stereo not drawn)	5.3µM*	nt	nt	nt	nt	nt
